# Test results published in PubChem BioAssay.
# For part of these data: Results with a measured potency or affinity are listed apart. Calls of active or inactive are those of the source.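 The calls were made as follows, unless noted: active = earlier screen potentiator hit that boosts the TRPC4 ion channel at some dose, with a dose response; inactive = no potentiation, no dose response, or not a prior hit.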
# Tests used:
# [1] = test system: TRPC4 beta (transient receptor potential cation channel C4), mouse; assay: TRPC4 cation channel opening, retest – cell-based, Fluo4 calcium, HEK293 TRPC4beta/mu-opioid, duplicates, 10 µM, confirmation (AID 2426;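 active = fluorescence ratio normalized to control raised more than 50% in primary screen plus both repeat runs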;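 as to activation: percent rise of integrated ratio over buffer wells lacking compound which define 0%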); conditions: Fluo4 calcium fluorescence, at 10 µM; stronger effect = higher value
# [2] = test system: transient receptor potential cation channel C4 beta (TRPC4), mouse; assay: TRPC4 cation channel opening, second retest – cell-based, second round, Fluo4, HEK293 TRPC4beta/mu-opioid, 1 µM, confirmation (AID 2461;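 active = primary screen active and over 50% activation in each of two duplicate runs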;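 as to activation: 0% = wells without test compound as baseline of integrated fluorescence ratio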); conditions: Fluo4 calcium fluorescence, at 1 µM; stronger effect = higher value
# [3] = test system: TRPC4 (transient receptor potential cation channel C4 beta), mouse; assay: potentiation of DAMGO EC20 TRPC4 response – cell-based, second round, Fluo-4, HEK293 TRPC4beta/mu-opioid, 1 µM, confirmation (AID 2554;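 active = primary screen hit whose fluorescence ratio, in both repeats, exceeds the weak agonist control mean by 3 SD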); conditions: DAMGO EC20, Fluo-4 calcium flux, at 1 µM; stronger effect = higher value
# [4] = test system: TRPC4 beta (transient receptor potential cation channel C4), mouse; assay: potentiation of DAMGO EC20 TRPC4 response – cell-based, Fluo-4, HEK293 TRPC4beta/mu-opioid, confirmation (AID 2555;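 active = primary screen hit whose calcium fluorescence ratio, in both repeats, exceeds the weak agonist control mean by 3 SD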); conditions: DAMGO EC20, Fluo-4 calcium flux, at 10 µM; stronger effect = higher value
# [5] = biological target: Short transient receptor potential channel 4 (Mus musculus) (UniProt Q9QUQ5); assay: blockers of DAMGO-evoked TRPC4 calcium flux – cell-based, Fluo4, HEK293 TRPC4beta/mu-opioid, confirmation (AID 2636;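 active = calcium signal cut by more than 3 SD below the full-agonist control yet still positive, in both repeats and the earlier primary screen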); conditions: at 10 µM; stronger effect = higher value
# Short transient receptor potential channel 4 (Mus musculus), sequence (Q9QUQ5 whole entry, looked up): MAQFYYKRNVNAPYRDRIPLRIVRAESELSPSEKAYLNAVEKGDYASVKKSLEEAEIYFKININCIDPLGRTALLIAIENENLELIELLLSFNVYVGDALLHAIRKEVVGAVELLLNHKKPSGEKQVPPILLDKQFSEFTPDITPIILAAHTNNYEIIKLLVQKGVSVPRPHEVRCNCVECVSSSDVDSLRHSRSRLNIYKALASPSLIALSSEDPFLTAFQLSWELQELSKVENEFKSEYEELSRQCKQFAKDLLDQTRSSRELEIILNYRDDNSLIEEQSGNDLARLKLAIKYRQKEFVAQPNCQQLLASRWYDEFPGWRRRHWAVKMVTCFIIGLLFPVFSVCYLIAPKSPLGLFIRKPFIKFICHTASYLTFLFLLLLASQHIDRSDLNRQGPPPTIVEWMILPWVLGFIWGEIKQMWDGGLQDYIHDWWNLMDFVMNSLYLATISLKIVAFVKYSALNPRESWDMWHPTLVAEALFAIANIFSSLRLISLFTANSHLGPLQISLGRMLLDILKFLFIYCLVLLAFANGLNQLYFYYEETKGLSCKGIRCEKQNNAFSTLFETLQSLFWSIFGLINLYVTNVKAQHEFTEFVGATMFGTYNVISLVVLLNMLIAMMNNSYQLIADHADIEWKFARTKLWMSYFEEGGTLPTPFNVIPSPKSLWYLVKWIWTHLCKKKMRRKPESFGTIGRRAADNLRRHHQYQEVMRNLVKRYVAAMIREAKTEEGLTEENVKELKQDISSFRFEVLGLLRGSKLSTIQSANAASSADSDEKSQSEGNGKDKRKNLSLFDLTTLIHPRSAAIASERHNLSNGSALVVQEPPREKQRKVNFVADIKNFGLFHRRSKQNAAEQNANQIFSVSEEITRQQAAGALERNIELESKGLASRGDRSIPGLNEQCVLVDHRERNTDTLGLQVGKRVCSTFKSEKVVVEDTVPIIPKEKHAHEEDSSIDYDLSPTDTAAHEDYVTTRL
# [6] = biological target: Short transient receptor potential channel 4 (Mus musculus) (UniProt Q9QUQ5); assay: blockers of DAMGO-evoked TRPC4 calcium flux – cell-based, second round, Fluo4, HEK293 TRPC4beta/mu-opioid, 1 µM, confirmation (AID 2637;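 active = calcium signal ratio cut to more than 3 SD under the fully stimulated control mean yet still positive, in both repeats and the primary screen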); conditions: at 1 µM; stronger effect = higher value
# [7] = biological target: Short transient receptor potential channel 4 (Mus musculus) (UniProt Q9QUQ5); assay: potentiation of DAMGO-evoked TRPC4 calcium signal – cell-based, HEK293 TRPC4/mu-opioid, Fluo-4 calcium, EC20 DAMGO, dose response (AID 434941);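 also: calcium entry triggered by an EC20 dose of DAMGO at the co-expressed mu-opioid receptor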
# [8] = biological target: Short transient receptor potential channel 4 (Mus musculus) (UniProt Q9QUQ5); assay: block of DAMGO-driven TRPC4 calcium entry – cell-based, HEK293 TRPC4/mu-opioid, Fluo-4 calcium, dose response (AID 434942;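 active = primary screen inhibitor hit that blocks the TRPC4 channel at some tested dose, yielding a dose curve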)
# [9] = biological target: Short transient receptor potential channel 6 (Mus musculus) (UniProt Q61143); assay: TRPC6 blockade by TRPC4 inhibitor hits – cell-based, HEK293, membrane potential dye, duplicate, selectivity assay for TRPC4 inhibitor project, confirmation (AID 434948;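 active = active in primary screen and both duplicates, each dropping signal beyond three positive-control SD with fluorescence still positive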); conditions: HEK293 TRPC6, membrane potential dye fluorescence, at 10 µM, stimulated with maximal-effect acetylcholine; stronger effect = higher value
# Short transient receptor potential channel 6 (Mus musculus), sequence (Q61143 whole entry, looked up): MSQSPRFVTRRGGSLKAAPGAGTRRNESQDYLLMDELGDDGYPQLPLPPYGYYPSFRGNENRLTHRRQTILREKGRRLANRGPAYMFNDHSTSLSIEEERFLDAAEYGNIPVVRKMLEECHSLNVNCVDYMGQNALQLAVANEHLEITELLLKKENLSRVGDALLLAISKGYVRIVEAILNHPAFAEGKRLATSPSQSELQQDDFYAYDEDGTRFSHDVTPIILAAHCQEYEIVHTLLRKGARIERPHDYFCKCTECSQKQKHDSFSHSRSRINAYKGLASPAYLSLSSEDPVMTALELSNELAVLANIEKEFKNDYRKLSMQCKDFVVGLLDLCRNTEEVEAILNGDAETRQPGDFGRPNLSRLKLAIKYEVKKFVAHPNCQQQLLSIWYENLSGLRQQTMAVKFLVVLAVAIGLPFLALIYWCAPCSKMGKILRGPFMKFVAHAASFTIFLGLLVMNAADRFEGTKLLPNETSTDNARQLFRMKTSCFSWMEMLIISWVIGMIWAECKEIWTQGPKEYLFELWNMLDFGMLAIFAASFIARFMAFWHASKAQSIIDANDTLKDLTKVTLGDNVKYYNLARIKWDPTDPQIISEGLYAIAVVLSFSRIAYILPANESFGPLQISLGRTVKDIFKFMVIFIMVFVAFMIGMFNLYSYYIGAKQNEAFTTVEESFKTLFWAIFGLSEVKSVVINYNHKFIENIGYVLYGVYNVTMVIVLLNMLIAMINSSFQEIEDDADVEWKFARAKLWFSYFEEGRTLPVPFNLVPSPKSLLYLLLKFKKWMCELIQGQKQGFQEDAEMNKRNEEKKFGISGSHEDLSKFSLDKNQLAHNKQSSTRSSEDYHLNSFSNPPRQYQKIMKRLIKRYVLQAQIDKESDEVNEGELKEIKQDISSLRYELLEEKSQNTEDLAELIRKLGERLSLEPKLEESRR
# [10] = biological target: Short transient receptor potential channel 6 (Mus musculus) (UniProt Q61143); assay: TRPC6 opening by TRPC4 activator hits – cell-based, HEK293, membrane potential dye, duplicate, selectivity assay for TRPC4 activator project, confirmation (AID 434950;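 active = membrane potential signal rise above negative control mean plus 3 SD in both duplicates, also active in the earlier TRPC4 screen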;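 as to activation: 0% = buffer only wells and 100% = acetylcholine maximal-effect wells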); conditions: HEK293 TRPC6, membrane potential fluorescence, at 10 µM; activation: stronger effect = higher value; outcome: activation
# [11] = biological target: Short transient receptor potential channel 6 (Mus musculus) (UniProt Q61143); assay: positive modulators of mouse TRPC6 channel – HEK293 cells, membrane potential dye, duplicate, selectivity assay for TRPC4 potentiator project, confirmation (AID 434952;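 active = compound raising the membrane signal above positive-control mean plus 3 SD in both repeats, and a primary screen hit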); conditions: HEK293 TRPC6, membrane potential dye fluorescence, at 10 µM, maximal acetylcholine added after compound; stronger effect = higher value
# [12] = biological target: Short transient receptor potential channel 4 (Mus musculus) (UniProt Q9QUQ5); assay: calcium flux activators in TRPC4/5HT1a cells, counter-screen for TRPC4 activator project, cell-based, second counter screen, HEK293 TRPC4/5HT1a, Fluo-4 (AID 434977;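 active = calcium signal rise above buffer-control mean plus 5 SD in both duplicates, and also a hit in the primary screen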;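 as to activation: plate controls were assay buffer for no effect and maximal serotonin response for full effect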); conditions: Fluo-4 calcium flux, at 10 µM; stronger effect = higher value
# [13] = serotonin-gated TRPC4 signal block – cell-based, second counter screen, HEK293 TRPC4/5HT1a, Fluo-4, counter-screen for TRPC4 inhibitor project, confirmation (AID 434978;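 active = primary screen active whose calcium signal fell more than 3 SD beyond the full-serotonin control mean in both duplicate plates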;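 also: serotonin given first at submaximal then at maximal dose after compound preincubation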); conditions: Fluo-4 calcium flux, at 10 µM, serotonin added to trigger calcium flux; stronger effect = higher value
# [14] = test system: TRPC4 (mouse), co-expressed with 5HT1a in HEK293; assay: enhancement of serotonin-evoked TRPC4 response – cell-based, second counter screen, HEK293 TRPC4/5HT1a, Fluo-4, counter-screen for TRPC4 potentiator project, confirmation (AID 434979;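 active = signal rise over 3 SD above mean of control wells given weak agonist, in both repeats and first screen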); conditions: Fluo-4 calcium flux, at 10 µM, serotonin added at its EC20 dose; stronger effect = higher value
# [15] = nonspecific calcium rise without TRPC4 – cell-based, HEK293 mu-opioid receptor line, counter-screen for TRPC4 activator project, confirmation (AID 449723;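 active = hit in primary screen, with calcium signal over 5 SD above buffer well mean in both duplicates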;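 also: counter screen cells carry the mu-opioid receptor alone and lack TRPC4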); conditions: HEK293 mu-opioid cells, Fluo-4 calcium fluorescence, at 10 µM; stronger effect = higher value
# [16] = nonspecific potentiation of DAMGO calcium response – cell-based, HEK293 mu-opioid receptor line, counter-screen for TRPC4 allosteric potentiator project, confirmation (AID 449724;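 active = calcium signal rise more than 3 SD above the low-dose agonist control mean, in both duplicate plates and the primary screen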;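 also: HEK293 cells carrying mu-opioid receptor only with no TRPC4 channel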); conditions: HEK293 mu-opioid receptor cells, Fluo-4 calcium flux, at 10 µM, compound added before EC20 DAMGO stimulus; stronger effect = higher value
smiles,measurement,setting,value
CCN(CC)CCCNC(=O)c1cc2c(-c3ccc(Cl)cc3)nn(C)c2s1,outcome,[1],inactive
same,outcome,[2],inactive
same,potentiation,[3],13% (active)
same,outcome,[4],inactive
same,outcome,[5],inactive
same,outcome,[6],inactive
same,outcome,[7],inactive
same,outcome,[8],inactive
same,outcome,[9],inactive
same,outcome,[10],inactive
same,outcome,[11],inactive
same,activation,[12],12.6% (active)
same,outcome,[13],inactive
same,potentiation,[14],31.3% (active)
same,outcome,[15],inactive
same,outcome,[16],inactive
COc1ccc(C(CNc2ncnc3sc(C)c(C)c23)N(C)C)cc1 (stereo not given),activation,[1],227% (active)
same,activation,[2],113% (active)
same,outcome,[3],inactive
same,outcome,[4],inactive
same,outcome,[5],inactive
same,outcome,[6],inactive
same,outcome,[7],inactive
same,outcome,[8],inactive
same,outcome,[9],inactive
same,outcome,[10],inactive
same,outcome,[11],inactive
same,outcome,[12],inactive
same,outcome,[13],inactive
same,outcome,[14],inactive
same,outcome,[15],inactive
same,outcome,[16],inactive
CC(=O)c1ccc(S(=O)(=O)NCc2ccc(C(=O)NCC(c3ccccc3)N(C)C)cc2)cc1 (stereo not given),activation,[1],127% (active)
same,activation,[2],99% (active)
same,outcome,[3],inactive
same,outcome,[4],inactive
same,outcome,[5],inactive
same,outcome,[6],inactive
same,outcome,[7],inactive
same,outcome,[8],inactive
same,outcome,[9],inactive
same,activation,[10],33% (active)
same,outcome,[11],inactive
same,outcome,[12],inactive
same,outcome,[13],inactive
same,outcome,[14],inactive
same,outcome,[15],inactive
same,outcome,[16],inactive
O=C(CN1CCN(c2ncc(C(F)(F)F)cc2Cl)CC1)N1CCN(c2ncc(C(F)(F)F)cc2Cl)CC1,activation,[1],128% (active)
same,outcome,[2],inactive
same,outcome,[3],inactive
same,outcome,[4],inactive
same,outcome,[5],inactive
same,outcome,[6],inactive
same,outcome,[7],inactive
same,outcome,[8],inactive
same,outcome,[9],inactive
same,outcome,[10],inactive
same,outcome,[11],inactive
same,activation,[12],42% (active)
same,outcome,[13],inactive
same,outcome,[14],inactive
same,outcome,[15],inactive
same,outcome,[16],inactive
CCCN(CCC)CCNC(=O)CCC(=O)Nc1ccc2nc(N3CCOCC3)cc(C)c2c1,activation,[1],99% (active)
same,activation,[2],67% (active)
same,outcome,[3],inactive
same,outcome,[4],inactive
same,outcome,[5],inactive
same,outcome,[6],inactive
same,outcome,[7],inactive
same,outcome,[8],inactive
same,outcome,[9],inactive
same,outcome,[10],inactive
same,outcome,[11],inactive
same,activation,[12],35.6% (active)
same,outcome,[13],inactive
same,outcome,[14],inactive
same,outcome,[15],inactive
same,outcome,[16],inactive
CCCCN1/C(=C/c2ccc3ccccc3[n+]2CC)Sc2ccccc21,activation,[1],412% (active)
same,outcome,[2],inactive
same,outcome,[3],inactive
same,outcome,[4],inactive
same,outcome,[5],inactive
same,outcome,[6],inactive
same,outcome,[7],inactive
same,outcome,[8],inactive
same,outcome,[9],inactive
same,outcome,[10],inactive
same,outcome,[11],inactive
same,activation,[12],154% (active)
same,outcome,[13],inactive
same,outcome,[14],inactive
same,activation,[15],271% (active)
same,outcome,[16],inactive
CC1(C(=O)NC(=S)NNC(=O)c2ccncc2)CCCCC1,activation,[1],197% (active)
same,outcome,[2],inactive
same,outcome,[3],inactive
same,outcome,[4],inactive
same,outcome,[5],inactive
same,outcome,[6],inactive
same,outcome,[7],inactive
same,outcome,[8],inactive
same,outcome,[9],inactive
same,outcome,[10],inactive
same,outcome,[11],inactive
same,activation,[12],101% (active)
same,outcome,[13],inactive
same,outcome,[14],inactive
same,outcome,[15],inactive
same,outcome,[16],inactive
NC(N)=NN=C1CCCCCCCCCCC1,activation,[1],95% (active)
same,outcome,[2],inactive
same,outcome,[3],inactive
same,outcome,[4],inactive
same,outcome,[5],inactive
same,outcome,[6],inactive
same,outcome,[7],inactive
same,outcome,[8],inactive
same,outcome,[9],inactive
same,activation,[10],32.5% (active)
same,outcome,[11],inactive
same,activation,[12],32.2% (active)
same,outcome,[13],inactive
same,outcome,[14],inactive
same,activation,[15],24.9% (active)
same,outcome,[16],inactive
Cn1c(N2CCN(C(=O)Nc3ccc(F)cc3)CC2)nc2ccccc21,activation,[1],51% (active)
same,outcome,[2],inactive
same,outcome,[3],inactive
same,outcome,[4],inactive
same,outcome,[5],inactive
same,outcome,[6],inactive
same,outcome,[7],inactive
same,outcome,[8],inactive
same,outcome,[9],inactive
same,outcome,[10],inactive
same,outcome,[11],inactive
same,activation,[12],22.1% (active)
same,outcome,[13],inactive
same,outcome,[14],inactive
same,outcome,[15],inactive
same,outcome,[16],inactive
O=S(=O)(NCCc1csc(-c2ccccc2)n1)c1cccnc1,activation,[1],93% (active)
same,outcome,[2],inactive
same,outcome,[3],inactive
same,outcome,[4],inactive
same,outcome,[5],inactive
same,outcome,[6],inactive
same,outcome,[7],inactive
same,outcome,[8],inactive
same,outcome,[9],inactive
same,activation,[10],59% (active)
same,outcome,[11],inactive
same,activation,[12],26.7% (active)
same,outcome,[13],inactive
same,outcome,[14],inactive
same,outcome,[15],inactive
same,outcome,[16],inactive
CN(C)C(CNC(=O)Nc1cccc(Cl)c1)c1cccnc1 (stereo not given),outcome,[1],inactive
same,activation,[2],106% (active)
same,outcome,[3],inactive
same,outcome,[4],inactive
same,outcome,[5],inactive
same,outcome,[6],inactive
same,outcome,[7],inactive
same,outcome,[8],inactive
same,outcome,[9],inactive
same,activation,[10],30.5% (active)
same,outcome,[11],inactive
same,outcome,[12],inactive
same,outcome,[13],inactive
same,outcome,[14],inactive
same,outcome,[15],inactive
same,outcome,[16],inactive
CCCN(CCC)CCCNC(=O)c1cc2c(-c3ccc(OC)c(OC)c3)nn(C)c2s1,activation,[1],97% (active)
same,activation,[2],78% (active)
same,outcome,[3],inactive
same,outcome,[4],inactive
same,outcome,[5],inactive
same,outcome,[6],inactive
same,outcome,[7],inactive
same,outcome,[8],inactive
same,outcome,[9],inactive
same,outcome,[10],inactive
same,outcome,[11],inactive
same,activation,[12],38.6% (active)
same,outcome,[13],inactive
same,outcome,[14],inactive
same,outcome,[15],inactive
same,outcome,[16],inactive
COc1ccc(C(CNC(=O)COc2ccccc2OC)N(C)C)cc1OC (stereo not given),activation,[1],133% (active)
same,outcome,[2],inactive
same,outcome,[3],inactive
same,outcome,[4],inactive
same,outcome,[5],inactive
same,outcome,[6],inactive
same,outcome,[7],inactive
same,outcome,[8],inactive
same,outcome,[9],inactive
same,activation,[10],35% (active)
same,outcome,[11],inactive
same,outcome,[12],inactive
same,outcome,[13],inactive
same,outcome,[14],inactive
same,outcome,[15],inactive
same,outcome,[16],inactive
CC(=O)c1c(C)nn(CC(=O)NC2CCCN(Cc3ccc(CC(C)C)cc3)C2)c1C (stereo not given),activation,[1],122% (active)
same,outcome,[2],inactive
same,outcome,[3],inactive
same,outcome,[4],inactive
same,outcome,[5],inactive
same,outcome,[6],inactive
same,outcome,[7],inactive
same,outcome,[8],inactive
same,outcome,[9],inactive
same,activation,[10],34.5% (active)
same,outcome,[11],inactive
same,activation,[12],50.2% (active)
same,outcome,[13],inactive
same,outcome,[14],inactive
same,outcome,[15],inactive
same,outcome,[16],inactive
CC(=O)NC(CC(=O)NCC(c1ccco1)N(C)C)c1ccccc1 (stereo not given),activation,[1],98% (active)
same,activation,[2],78% (active)
same,outcome,[3],inactive
same,outcome,[4],inactive
same,outcome,[5],inactive
same,outcome,[6],inactive
same,outcome,[7],inactive
same,outcome,[8],inactive
same,outcome,[9],inactive
same,outcome,[10],inactive
same,outcome,[11],inactive
same,outcome,[12],inactive
same,outcome,[13],inactive
same,outcome,[14],inactive
same,outcome,[15],inactive
same,outcome,[16],inactive
